# Measured values as given in the supplement of paper PMC8728848.
# About 410 targets per protein were measured; listed, in parts, are those with the strongest signals and a random draw of the rest.
# B1: SLLPI (Mus musculus), Q9D9X8 (protein)
# chain: MGICMSMYTQVLVPVDADGDHHILWSRFYERWGSCFNPCAGLVNCLPPHSSALYLCHRMEARSRAPRRQLCPPGITWLALAYLLSCLLASSKAKVFSRCELAKEMHDFGLDGYRGYNLADWVCLAYYTSGFNTNAVDHEADGSTNNGIFQISSRRWCRTLASNGPNLCRIYCTDLLNNDLKDSIVCAMKIVQEPLGLGYWEAWRHHCQGRDLSDWVDGCDF
# B2: P-Selectin (Mus musculus), Q01102 (protein)
# chain: MAGCPKGSWTPRLRSVILGGAQLIWFSALISELVNQKEVAAWTYNYSTKAYSWNNSRVFCRRHFTDLVAIQNKNEIAHLNDVIPFFNSYYWIGIRKINNKWTWVGTNKTLTEEAENWADNEPNNKKNNQDCVEIYIKSNSAPGKWNDEPCFKRKRALCYTASCQDMSCSNQGECIETIGSYTCSCYPGFYGPECEYVKECGKVNIPQHVLMNCSHPLGEFSFNSQCTFSCAEGYELDGPGELQCLASGIWTNNPPKCDAVQCQSLEAPPHGTMACMHPIAAFAYDSSCKFECQPGYRARGSNTLHCTGSGQWSEPLPTCEAIACEPPEIPIHGSMDCVPSTGTFGYNSSCTFLCAEGFVLKGNDAIQCADSGQWTAPAPFCEALQCPEFPVPSKAQVNCSDPFGTLTYQSVCSFSCDEGSLLVGASVIRCLATGHWNGAPPECQAVSCAPMLSPENGSMTCVQPLGNSTYKSTCQFMCDEGFYLSGPERLDCSPSGHWTGTPPTCEAIKCPGIFAPEQGNLDCSHVHGEFGVGSICHFSCNEDFELLGSENVECTVSGRWSAPPPTCKGITSLPAPAVRCPALTTPGQGTMSCQHHLGSFGPNTTCYFGCKTGFTLRGANSLRCRASGQWTAVTPMCRAVKCSELHMDTAVAMNCSNPWGNFSYGSTCTFQCPEGQSLNGSVRATCREDGHWSDAMPTCQAGTLTIQEALTYLGGAVASTTGLAVGGTLLALLRKRLRKKDDGKCPLNPHSHLGTYGVFTNAAYDPTP
# Tests used:
# Test in all cases: glycan array binding signal (z-score within array); higher = stronger binding
# Conditions in all cases: glycan notation: IUPAC condensed, linker removed
# [1] = biological target: Fuc(a1-2)Gal(b1-3)GalNAc(b1-3)Gal
# Outline: (§1)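 Negative Z-scores can be read as non-binding. The Z-score is calculated within each array and then averaged across arrays of one protein sequence at different concentrations or buffers and across linkers. Arrays, 3228 in all, were curated from the Consortium for Functional Glycomics database and kept only where the protein sequence was available.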
# Fuc(a1-2)Gal(b1-4)GlcNAc = biological target: Fuc(a1-2)Gal(b1-4)GlcNAc
# Outline: as §1
# [2] = biological target: Fuc(a1-2)Gal(b1-4)GlcNAc(b1-3)Gal(b1-4)GlcNAc
# Outline: as §1
# [3] = biological target: Fuc(a1-2)Gal(b1-4)GlcNAc6S
# Outline: as §1
# [4] = biological target: Fuc(a1-2)[Gal(a1-3)]Gal(b1-3)GlcNAc
# Outline: as §1
# [5] = biological target: Fuc(a1-3)[Gal3S(b1-4)]GlcNAc6S
# Outline: as §1
# Gal(b1-2)Gal = biological target: Gal(b1-2)Gal
# Outline: as §1
# [6] = biological target: Gal(b1-3)GlcNAc(b1-2)Man(a1-3)[Gal(b1-3)GlcNAc(b1-2)Man(a1-6)]Man(b1-4)GlcNAc(b1-4)GlcNAc
# Outline: as §1
# [7] = biological target: Gal(b1-3)[Fuc(a1-4)]GlcNAc(b1-3)Gal(b1-4)[Fuc(a1-3)]GlcNAc
# Outline: as §1
# [8] = biological target: Gal(b1-4)GlcNAc(b1-3)[GlcNAc(b1-6)]Gal(b1-4)GlcNAc
# Outline: as §1
# Gal3S(b1-3)GlcNAc = biological target: Gal3S(b1-3)GlcNAc
# Outline: as §1
# Gal3S(b1-4)Glc6S = biological target: Gal3S(b1-4)Glc6S
# Outline: as §1
# [9] = biological target: Gal3S(b1-4)[Fuc(a1-3)]Glc
# Outline: as §1
# [10] = biological target: GlcNAc(b1-3)Gal(b1-3)GalNAc
# Outline: as §1
# [11] = biological target: GlcNAc(b1-4)GlcNAc(b1-4)GlcNAc
# Outline: as §1
# [12] = biological target: GlcNAc(b1-4)GlcNAc(b1-4)GlcNAc(b1-4)GlcNAc(b1-4)GlcNAc
# Outline: as §1
# [13] = biological target: Man(a1-2)Man(a1-2)Man(a1-3)Man
# Outline: as §1
# [14] = biological target: Man(a1-2)Man(a1-3)[Man(a1-2)Man(a1-6)]Man(a1-6)[Man(a1-2)Man(a1-2)Man(a1-3)]Man(b1-4)GlcNAc(b1-4)GlcNAc
# Outline: as §1
# [15] = biological target: Man(a1-2)Man(a1-3)[Man(a1-6)]Man(a1-6)[Man(a1-2)Man(a1-3)]Man(b1-4)GlcNAc(b1-4)GlcNAc
# Outline: as §1
# [16] = biological target: Neu5Ac(a2-3)Gal(b1-4)[Fuc(a1-3)]GlcNAc(b1-6)[Gal(b1-3)]GalNAc
# Outline: as §1
# [17] = biological target: Neu5Ac(a2-6)Gal(b1-4)GlcNAc6S
# Outline: as §1
# [18] = biological target: Fuc(a1-2)Gal(b1-3)GalNAc(b1-4)[Neu5Ac(a2-3)]Gal(b1-4)Glc
# Outline: as §1
# [19] = biological target: Fuc(a1-3)[Gal(b1-4)]GlcNAc6S
# Outline: as §1
# [20] = biological target: Fuc(a1-3)[Gal3S(b1-4)]Glc6S
# Outline: as §1
# [21] = biological target: Gal(b1-3)GlcNAc(b1-3)Gal(b1-4)Glc
# Outline: as §1
# [22] = biological target: Gal(b1-3)[Fuc(a1-4)]GlcNAc(b1-3)Gal(b1-3)[Fuc(a1-4)]GlcNAc
# Outline: as §1
# [23] = biological target: Gal(b1-3)[GlcNAc(b1-6)]GalNAc
# Outline: as §1
# [24] = biological target: Gal(b1-4)GlcNAc(b1-3)Gal(b1-4)GlcNAc
# Outline: as §1
# [25] = biological target: Gal(b1-4)GlcNAc(b1-3)[Gal(b1-4)GlcNAc(b1-6)]GalNAc
# Outline: as §1
# [26] = biological target: Gal3S(b1-3)[Fuc(a1-4)]GlcNAc
# Outline: as §1
# Gal3S(b1-4)Glc = biological target: Gal3S(b1-4)Glc
# Outline: as §1
# Gal3S6S(b1-4)GlcNAc = biological target: Gal3S6S(b1-4)GlcNAc
# Outline: as §1
# Gal6S(b1-4)GlcNAc = biological target: Gal6S(b1-4)GlcNAc
# Outline: as §1
# Glc(a1-4)Glc = biological target: Glc(a1-4)Glc
# Outline: as §1
# GlcNAc(b1-3)Gal(b1-4)Glc = biological target: GlcNAc(b1-3)Gal(b1-4)Glc
# Outline: as §1
# [27] = biological target: GlcNAc(b1-3)[GlcNAc(b1-6)]Gal(b1-4)GlcNAc
# Outline: as §1
# [28] = biological target: GlcNAc(b1-4)Gal(b1-4)GlcNAc
# Outline: as §1
# Kdn(a2-3)Gal(b1-3)GlcNAc = biological target: Kdn(a2-3)Gal(b1-3)GlcNAc
# Outline: as §1
# [29] = biological target: Neu5Ac(a2-3)Gal(b1-3)GalNAc(b1-3)Gal(b1-4)GlcNAc
# Outline: as §1
# [30] = biological target: Neu5Ac(a2-3)Gal(b1-3)GlcNAc
# Outline: as §1
# [31] = biological target: Neu5Ac(a2-3)Gal(b1-3)[Neu5Ac(a2-3)Gal(b1-4)]GlcNAc
# Outline: as §1
# [32] = biological target: Neu5Ac(a2-3)Gal(b1-4)GlcNAc(b1-2)Man(a1-3)[Neu5Ac(a2-3)Gal(b1-4)GlcNAc(b1-2)Man(a1-6)]Man(b1-4)GlcNAc(b1-4)GlcNAc
# Outline: as §1
# Neu5Ac(a2-3)GalNAc = biological target: Neu5Ac(a2-3)GalNAc
# Outline: as §1
# [33] = biological target: Neu5Ac(a2-3)[GalNAc(b1-4)]Gal(b1-4)Glc
# Outline: as §1
# [34] = biological target: Neu5Ac(a2-3)[Neu5Ac(a2-6)]GalNAc
# Outline: as §1
# [35] = biological target: Neu5Ac(a2-6)Gal(b1-4)GlcNAc(b1-2)Man(a1-6)[GlcNAc(b1-2)Man(a1-3)]Man(b1-4)GlcNAc(b1-4)GlcNAc
# Outline: as §1
# [36] = biological target: Neu5Gc(a2-3)Gal(b1-3)[Fuc(a1-4)]GlcNAc
# Outline: as §1
binder,measurement,setting,value
B1,glycan array binding signal (z-score),[1],0.084
same,glycan array binding signal (z-score),Fuc(a1-2)Gal(b1-4)GlcNAc,-0.019
same,glycan array binding signal (z-score),[2],-0.448
same,glycan array binding signal (z-score),[3],0.445
same,glycan array binding signal (z-score),[4],-0.779
same,glycan array binding signal (z-score),[5],3.34
same,glycan array binding signal (z-score),Gal(b1-2)Gal,0.362
same,glycan array binding signal (z-score),[6],-0.288
same,glycan array binding signal (z-score),[7],-0.236
same,glycan array binding signal (z-score),[8],-0.03
same,glycan array binding signal (z-score),Gal3S(b1-3)GlcNAc,3.28
same,glycan array binding signal (z-score),Gal3S(b1-4)Glc6S,3.45
same,glycan array binding signal (z-score),[9],1.15
same,glycan array binding signal (z-score),[10],3.21
same,glycan array binding signal (z-score),[11],1.92
same,glycan array binding signal (z-score),[12],-0.401
same,glycan array binding signal (z-score),[13],-0.502
same,glycan array binding signal (z-score),[14],-0.652
same,glycan array binding signal (z-score),[15],0.317
same,glycan array binding signal (z-score),[16],-0.335
same,glycan array binding signal (z-score),[17],3.29
B2,glycan array binding signal (z-score),[1],-0.303
same,glycan array binding signal (z-score),[18],-0.426
same,glycan array binding signal (z-score),[19],2.1
same,glycan array binding signal (z-score),[20],3.7
same,glycan array binding signal (z-score),[5],3.95
same,glycan array binding signal (z-score),[21],-0.261
same,glycan array binding signal (z-score),[22],0.199
same,glycan array binding signal (z-score),[23],-0.4
same,glycan array binding signal (z-score),[24],-0.29
same,glycan array binding signal (z-score),[25],-0.495
same,glycan array binding signal (z-score),[26],3.6
same,glycan array binding signal (z-score),Gal3S(b1-4)Glc,-0.174
same,glycan array binding signal (z-score),[9],4.89
same,glycan array binding signal (z-score),Gal3S6S(b1-4)GlcNAc,1.4
same,glycan array binding signal (z-score),Gal6S(b1-4)GlcNAc,-0.055
same,glycan array binding signal (z-score),Glc(a1-4)Glc,-0.562
same,glycan array binding signal (z-score),GlcNAc(b1-3)Gal(b1-4)Glc,-0.616
same,glycan array binding signal (z-score),[27],-0.63
same,glycan array binding signal (z-score),[28],-0.478
same,glycan array binding signal (z-score),Kdn(a2-3)Gal(b1-3)GlcNAc,-0.37
same,glycan array binding signal (z-score),[29],-0.354
same,glycan array binding signal (z-score),[30],-0.3
same,glycan array binding signal (z-score),[31],-0.297
same,glycan array binding signal (z-score),[32],-0.154
same,glycan array binding signal (z-score),Neu5Ac(a2-3)GalNAc,-0.381
same,glycan array binding signal (z-score),[33],-0.331
same,glycan array binding signal (z-score),[34],0.023
same,glycan array binding signal (z-score),[35],-0.311
same,glycan array binding signal (z-score),[36],3.75
